# Measurements taken from article PMC5540273 (PLoS ONE, 2017).
# What was measured:
# Details in all cases: concentration: 1 μM,replicates: in singlicate; n = 1
# [1] = system: RPS6KA4(Kin.Dom.1-N-terminal)
# [2] = system: RPS6KA4(Kin.Dom.2-C-terminal)
# [3] = system: RPS6KA5(Kin.Dom.1-N-terminal)
# [4] = system: RPS6KA5(Kin.Dom.2-C-terminal)
# [5] = system: T1, RSK1(Kin.Dom.1-N-terminal)
# T1 construct: gene RPS6KA1
# [6] = system: T2, RSK1(Kin.Dom.2-C-terminal)
# T2 construct: gene RPS6KA1
# [7] = system: T3, RSK2(Kin.Dom.1-N-terminal)
# T3 construct: gene RPS6KA3
# [8] = system: T4, RSK2(Kin.Dom.2-C-terminal)
# T4 construct: gene RPS6KA3
# [9] = system: T5, RSK3(Kin.Dom.1-N-terminal)
# T5 construct: gene RPS6KA2
# [10] = system: T6, RSK3(Kin.Dom.2-C-terminal)
# T6 construct: gene RPS6KA2
# 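Note: KINOMEscan kinase panel screen.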
SMILES,%Inh [1] [%],%Inh [2] [%],%Inh [3] [%],%Inh [4] [%],%Inh [5] [%],%Inh [6] [%],%Inh [7] [%],%Inh [8] [%],%Inh [9] [%],%Inh [10] [%]
Cn1ccc2ncnc(Oc3ccc(NC(=O)Nc4cncc(C(F)(F)F)c4)c(Cl)c3)c21,0,0,83,6,0,0,0,0,9,0
O=C(Nc1n[nH]c2cc(-c3ccco3)ccc12)C1CC1 [SB-737447],0,18,0,23,16,0,22,0,18,0
O=C(NOCC1CC1)c1cc(Br)c(F)c(F)c1Nc1ccc(I)cc1Cl,0,0,0,9,0,38,9,0,1,33
COc1ccc(Nc2nccc(N3CCC(NC(=O)c4cccc(C#N)c4)C3)n2)cc1 (stereo not shown) [GSK1379730],15,0,5,0,0,0,0,18,0,2
CC(=O)c1c(-c2ccncc2)[nH]c(-c2ccncc2)c1C [GW493036],34,0,0,61,26,0,0,0,0,7
COc1cccc(CNC(=O)NC2CCN(c3ccnc(Nc4cc(OC)c(OC)c(OC)c4)n3)C2)c1 (stereo not shown) [GSK1379765],1,0,0,0,17,0,7,29,22,1
O=C(NCC1CC1)c1ccc(-c2cc(C(=O)NC3CC3)ccc2F)cc1 [GW810445],7,0,0,7,0,3,0,0,0,0
